According to the supplement of paper PMC10849652:
Targets with a hit are over-represented here; the source holds about 7,900 in all. About 0.6% of all pairs of compound and target were hits. Values without a mark were called inactive.

Experiments:
Assay in all cases: log2 fold change, soluble protein after heating vs DMSO (PISA); higher = thermal stabilisation; K562 cells, 10 uM, 30 min; active = over 0.2 and 3.5 SD of the protein, either way, in both replicates (recomputed)
saracatinib = compound: CN1CCN(CCOc2cc(OC3CCOCC3)c3c(Nc4c(Cl)ccc5c4OCO5)ncnc3c2)CC1 [saracatinib]
How it was run: (§1)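 K562 cells at 2×10^6 cells/mL were treated with 10 μM compound for 30 min. Aliquots were heated for 3 min across 48°C-58°C, pooled, and extracted in PBS with 0.5% NP-40 at 4°C; soluble protein was the supernatant after 21,000xg for 90 min. Soluble protein was quantified by TMTpro 16plex LC-MS/MS with channel sums equalised, and reported as log2 fold change in thermal stability against DMSO controls, with values from duplicates.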

sotrastaurin = compound: CN1CCN(c2nc(C3=C(c4c[nH]c5ccccc45)C(=O)NC3=O)c3ccccc3n2)CC1 [sotrastaurin]
How it was run: as §1

alvocidib = compound: CN1CC[C@H](c2c(O)cc(O)c3c(=O)cc(-c4ccccc4Cl)oc23)[C@H](O)C1 [alvocidib]
How it was run: as §1

Tubastatin A = compound: CN1CCc2c(c3ccccc3n2Cc2ccc(C(=O)NO)cc2)C1 [Tubastatin A]
How it was run: as §1

[1] = compound: CNC(=O)C1=CC=CC=C1NC2=NC(=NC=C2Cl)NC3=C(C=C(C=C3)N4CCOCC4)OC
How it was run: as §1

defactinib = compound: CNC(=O)c1ccc(Nc2ncc(C(F)(F)F)c(NCc3nccnc3N(C)S(C)(=O)=O)n2)cc1 [defactinib]
How it was run: as §1

rucaparib = compound: CNCc1ccc(-c2[nH]c3cc(F)cc4c3c2CCNC4=O)cc1 [rucaparib]
How it was run: as §1

[2] = compound: CNc1nc(-c2ccc3c(N)n[nH]c3c2)cc(N2C[C@@H](C(=O)NC3CCCCC3)CC[C@H]2C)n1
How it was run: as §1

encorafenib = compound: COC(=O)N[C@@H](C)CNc1nccc(-c2cn(C(C)C)nc2-c2cc(Cl)cc(NS(C)(=O)=O)c2F)n1 [encorafenib]
How it was run: as §1

[3] = compound: COC(=O)[C@H](CCSC)NC(=O)C1=C(C=C(C=C1)NC[C@H](CS)N)C2=CC=CC=C2
How it was run: as §1

[4] = compound: COC1=CC=C(C=C1)CN2C=CC3=C2C=C(C=C3)C(=O)NO
How it was run: as §1

filanesib = compound: CON(C)C(=O)N1N=C(c2cc(F)ccc2F)S[C@@]1(CCCN)c1ccccc1 [filanesib]
How it was run: as §1

zotarolimus = compound: CO[C@H]1C[C@@H]2CC[C@@H](C)[C@@](O)(O2)C(=O)C(=O)N2CCCC[C@H]2C(=O)O[C@H]([C@H](C)C[C@@H]2CC[C@H](n3cnnn3)[C@H](OC)C2)CC(=O)[C@H](C)/C=C(\C)[C@@H](O)[C@@H](OC)C(=O)[C@H](C)C[C@H](C)/C=C/C=C/C=C/1C [zotarolimus]
How it was run: as §1

idasanutlin = compound: COc1cc(C(=O)O)ccc1NC(=O)[C@@H]1N[C@@H](CC(C)(C)C)[C@](C#N)(c2ccc(Cl)cc2F)[C@H]1c1cccc(Cl)c1F [idasanutlin]
How it was run: as §1

alisertib = compound: COc1cc(Nc2ncc3c(n2)-c2ccc(Cl)cc2C(c2c(F)cccc2OC)=NC3)ccc1C(=O)O [alisertib]
How it was run: as §1

[5] = compound: COc1cc2nc(-c3cc(F)ccc3O)nc(N[C@@H]3CNC[C@H]3C(C)(C)O)c2cc1OC
How it was run: as §1

gefitinib = compound: COc1cc2ncnc(Nc3ccc(F)c(Cl)c3)c2cc1OCCCN1CCOCC1 [gefitinib]
How it was run: as §1

[6] = compound: COc1cccc2cc(-c3nc([C@H]4CC[C@H](C(=O)O)CC4)n4ncnc(N)c34)[nH]c12
How it was run: as §1

lapatinib = compound: CS(=O)(=O)CCNCc1ccc(-c2ccc3ncnc(Nc4ccc(OCc5cccc(F)c5)c(Cl)c4)c3c2)o1 [lapatinib]
How it was run: as §1

pictilisib = compound: CS(=O)(=O)N1CCN(Cc2cc3nc(-c4cccc5[nH]ncc45)nc(N4CCOCC4)c3s2)CC1 [pictilisib]
How it was run: as §1

Chain of UniProt Q13796 (Q13796 whole entry, looked up): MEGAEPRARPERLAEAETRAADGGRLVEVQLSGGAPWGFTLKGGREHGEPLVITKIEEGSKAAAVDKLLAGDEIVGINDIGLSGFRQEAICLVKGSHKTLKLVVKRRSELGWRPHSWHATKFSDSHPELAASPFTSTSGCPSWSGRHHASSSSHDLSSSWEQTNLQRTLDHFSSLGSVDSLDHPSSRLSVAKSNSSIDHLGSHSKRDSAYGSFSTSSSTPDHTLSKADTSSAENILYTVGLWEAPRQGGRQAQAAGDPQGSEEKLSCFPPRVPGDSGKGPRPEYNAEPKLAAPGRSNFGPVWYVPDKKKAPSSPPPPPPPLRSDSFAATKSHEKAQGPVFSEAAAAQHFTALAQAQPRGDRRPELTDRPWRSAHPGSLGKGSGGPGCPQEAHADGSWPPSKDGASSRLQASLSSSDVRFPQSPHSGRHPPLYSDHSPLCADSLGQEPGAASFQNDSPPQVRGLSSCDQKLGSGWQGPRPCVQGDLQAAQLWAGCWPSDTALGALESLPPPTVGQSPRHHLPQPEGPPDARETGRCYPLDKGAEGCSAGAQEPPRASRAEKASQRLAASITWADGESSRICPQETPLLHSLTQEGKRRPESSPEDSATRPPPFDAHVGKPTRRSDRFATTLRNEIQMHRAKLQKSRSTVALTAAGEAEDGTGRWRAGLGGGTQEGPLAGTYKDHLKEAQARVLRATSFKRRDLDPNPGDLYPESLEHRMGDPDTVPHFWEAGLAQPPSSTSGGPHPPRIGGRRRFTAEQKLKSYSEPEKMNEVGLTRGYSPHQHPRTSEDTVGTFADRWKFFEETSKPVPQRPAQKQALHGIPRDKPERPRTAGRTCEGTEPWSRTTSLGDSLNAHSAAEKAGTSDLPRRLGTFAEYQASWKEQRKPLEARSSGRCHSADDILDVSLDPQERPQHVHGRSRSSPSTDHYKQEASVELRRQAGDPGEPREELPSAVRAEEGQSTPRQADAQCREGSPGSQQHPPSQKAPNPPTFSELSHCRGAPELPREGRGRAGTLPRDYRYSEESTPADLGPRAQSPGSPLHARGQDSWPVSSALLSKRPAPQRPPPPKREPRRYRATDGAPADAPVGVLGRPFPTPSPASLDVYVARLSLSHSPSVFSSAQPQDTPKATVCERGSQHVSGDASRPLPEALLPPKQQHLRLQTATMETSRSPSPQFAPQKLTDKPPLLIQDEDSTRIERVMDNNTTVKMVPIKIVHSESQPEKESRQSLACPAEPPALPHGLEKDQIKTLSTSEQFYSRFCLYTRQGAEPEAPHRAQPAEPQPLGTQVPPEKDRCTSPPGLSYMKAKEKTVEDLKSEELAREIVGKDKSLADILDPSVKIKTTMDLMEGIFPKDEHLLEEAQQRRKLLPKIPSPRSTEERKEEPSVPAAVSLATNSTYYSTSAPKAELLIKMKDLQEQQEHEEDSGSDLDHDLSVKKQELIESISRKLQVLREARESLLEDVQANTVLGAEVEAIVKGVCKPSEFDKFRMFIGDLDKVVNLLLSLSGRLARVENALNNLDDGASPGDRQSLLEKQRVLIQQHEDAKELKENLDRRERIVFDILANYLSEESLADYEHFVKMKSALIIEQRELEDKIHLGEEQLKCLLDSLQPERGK
Chain of UniProt Q9P2N5 (Q9P2N5 whole entry, looked up): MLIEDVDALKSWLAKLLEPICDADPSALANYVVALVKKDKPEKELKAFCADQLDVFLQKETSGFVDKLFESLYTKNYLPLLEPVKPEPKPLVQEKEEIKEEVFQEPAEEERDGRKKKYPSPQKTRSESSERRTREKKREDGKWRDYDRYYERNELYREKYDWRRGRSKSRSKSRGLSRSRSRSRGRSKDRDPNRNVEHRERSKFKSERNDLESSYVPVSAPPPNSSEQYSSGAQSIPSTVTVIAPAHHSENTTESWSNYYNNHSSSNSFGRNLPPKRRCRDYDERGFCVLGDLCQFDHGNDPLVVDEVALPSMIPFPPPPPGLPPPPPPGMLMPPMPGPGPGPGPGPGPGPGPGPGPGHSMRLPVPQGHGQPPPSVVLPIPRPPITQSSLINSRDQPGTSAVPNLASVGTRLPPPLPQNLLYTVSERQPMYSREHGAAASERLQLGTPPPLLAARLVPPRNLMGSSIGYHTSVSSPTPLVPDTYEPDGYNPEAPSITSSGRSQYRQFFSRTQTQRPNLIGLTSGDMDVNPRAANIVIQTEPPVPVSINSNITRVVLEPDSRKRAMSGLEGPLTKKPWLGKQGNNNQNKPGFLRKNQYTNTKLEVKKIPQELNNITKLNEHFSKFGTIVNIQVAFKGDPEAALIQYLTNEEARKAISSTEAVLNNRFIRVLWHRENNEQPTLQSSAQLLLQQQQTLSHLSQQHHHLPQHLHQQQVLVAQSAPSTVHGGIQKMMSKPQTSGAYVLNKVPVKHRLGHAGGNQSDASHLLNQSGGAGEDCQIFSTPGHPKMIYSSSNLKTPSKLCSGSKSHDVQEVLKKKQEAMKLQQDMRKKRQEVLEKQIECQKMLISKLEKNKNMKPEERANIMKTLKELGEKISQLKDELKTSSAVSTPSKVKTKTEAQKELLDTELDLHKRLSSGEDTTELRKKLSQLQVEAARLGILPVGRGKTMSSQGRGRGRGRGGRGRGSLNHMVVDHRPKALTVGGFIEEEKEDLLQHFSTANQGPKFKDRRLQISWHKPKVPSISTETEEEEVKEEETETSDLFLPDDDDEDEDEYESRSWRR
Chain of UniProt Q8N122 (Q8N122 whole entry, looked up): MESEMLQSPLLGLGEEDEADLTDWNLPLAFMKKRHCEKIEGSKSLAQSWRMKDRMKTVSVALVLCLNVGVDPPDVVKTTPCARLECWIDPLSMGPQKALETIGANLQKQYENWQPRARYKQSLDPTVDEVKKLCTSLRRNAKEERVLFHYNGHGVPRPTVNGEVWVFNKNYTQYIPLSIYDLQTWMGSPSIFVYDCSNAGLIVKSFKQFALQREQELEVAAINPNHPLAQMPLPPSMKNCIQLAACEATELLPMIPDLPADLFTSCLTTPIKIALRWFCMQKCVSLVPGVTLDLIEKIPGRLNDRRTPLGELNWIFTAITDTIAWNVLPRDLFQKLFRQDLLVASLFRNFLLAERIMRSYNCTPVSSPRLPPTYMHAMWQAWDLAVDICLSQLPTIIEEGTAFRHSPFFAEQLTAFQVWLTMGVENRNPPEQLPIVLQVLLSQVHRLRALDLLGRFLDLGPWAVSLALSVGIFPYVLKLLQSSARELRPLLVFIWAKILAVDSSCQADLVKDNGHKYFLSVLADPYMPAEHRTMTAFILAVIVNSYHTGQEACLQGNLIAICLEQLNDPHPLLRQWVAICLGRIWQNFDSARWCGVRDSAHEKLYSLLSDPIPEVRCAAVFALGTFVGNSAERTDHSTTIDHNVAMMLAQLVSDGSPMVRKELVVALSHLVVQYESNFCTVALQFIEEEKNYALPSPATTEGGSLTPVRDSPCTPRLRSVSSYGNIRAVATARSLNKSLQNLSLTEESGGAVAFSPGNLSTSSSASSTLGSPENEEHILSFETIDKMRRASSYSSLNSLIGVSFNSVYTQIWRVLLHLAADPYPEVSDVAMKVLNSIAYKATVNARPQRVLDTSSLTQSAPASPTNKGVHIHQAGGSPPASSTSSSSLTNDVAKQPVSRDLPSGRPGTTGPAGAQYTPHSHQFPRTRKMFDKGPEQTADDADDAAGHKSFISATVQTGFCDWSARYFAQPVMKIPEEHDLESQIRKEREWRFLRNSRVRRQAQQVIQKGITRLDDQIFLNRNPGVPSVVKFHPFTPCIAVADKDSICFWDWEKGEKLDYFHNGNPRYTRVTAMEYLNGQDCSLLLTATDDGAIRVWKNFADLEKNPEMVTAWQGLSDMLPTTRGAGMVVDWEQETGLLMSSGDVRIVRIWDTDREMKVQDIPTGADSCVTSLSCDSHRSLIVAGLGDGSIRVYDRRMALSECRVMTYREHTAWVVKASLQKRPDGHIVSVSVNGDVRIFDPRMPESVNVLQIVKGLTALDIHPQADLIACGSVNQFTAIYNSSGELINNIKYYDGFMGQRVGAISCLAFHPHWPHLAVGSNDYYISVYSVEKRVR
Chain of UniProt Q9HB90 (Q9HB90 whole entry, looked up): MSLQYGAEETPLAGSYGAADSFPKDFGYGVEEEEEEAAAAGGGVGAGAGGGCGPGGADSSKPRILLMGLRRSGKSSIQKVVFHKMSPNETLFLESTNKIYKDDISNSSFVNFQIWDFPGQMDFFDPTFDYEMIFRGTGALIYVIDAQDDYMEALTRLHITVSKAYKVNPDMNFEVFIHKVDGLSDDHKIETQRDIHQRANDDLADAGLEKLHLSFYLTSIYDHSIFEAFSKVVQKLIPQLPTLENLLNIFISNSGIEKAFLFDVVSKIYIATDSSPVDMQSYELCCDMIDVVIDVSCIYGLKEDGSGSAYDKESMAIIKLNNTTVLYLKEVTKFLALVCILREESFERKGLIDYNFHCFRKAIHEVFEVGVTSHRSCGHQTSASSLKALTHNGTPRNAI
Chain of UniProt Q8IZQ5 (Q8IZQ5 whole entry, looked up): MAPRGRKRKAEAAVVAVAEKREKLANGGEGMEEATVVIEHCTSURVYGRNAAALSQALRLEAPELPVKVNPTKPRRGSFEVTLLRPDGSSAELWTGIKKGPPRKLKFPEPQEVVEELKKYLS
Chain of UniProt Q99961 (Q99961 whole entry, looked up): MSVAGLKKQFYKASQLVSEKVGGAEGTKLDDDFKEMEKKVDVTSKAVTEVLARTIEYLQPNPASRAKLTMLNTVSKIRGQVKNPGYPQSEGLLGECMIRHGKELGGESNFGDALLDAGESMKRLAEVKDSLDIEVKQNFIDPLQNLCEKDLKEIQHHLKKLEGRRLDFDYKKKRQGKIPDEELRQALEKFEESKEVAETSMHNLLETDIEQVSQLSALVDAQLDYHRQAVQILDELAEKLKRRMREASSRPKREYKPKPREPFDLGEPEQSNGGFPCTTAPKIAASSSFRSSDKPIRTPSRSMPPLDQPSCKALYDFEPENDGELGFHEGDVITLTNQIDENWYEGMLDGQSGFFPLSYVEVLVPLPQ

| Target | log2 fold change (saracatinib) | log2 fold change (sotrastaurin) | log2 fold change (alvocidib) | log2 fold change (Tubastatin A) | log2 fold change [1] | log2 fold change (defactinib) | log2 fold change (rucaparib) | log2 fold change [2] | log2 fold change (encorafenib) | log2 fold change [3] | log2 fold change [4] | log2 fold change (filanesib) | log2 fold change (zotarolimus) | log2 fold change (idasanutlin) | log2 fold change (alisertib) | log2 fold change [5] | log2 fold change (gefitinib) | log2 fold change [6] | log2 fold change (lapatinib) | log2 fold change (pictilisib) |
| --- | --- | --- | --- | --- | --- | --- | --- | --- | --- | --- | --- | --- | --- | --- | --- | --- | --- | --- | --- | --- |
| RBM17 (UniProt Q96I25) | 0.005 | -0.039 | -0.018 | 0.065 | -0.03 | -0.174 | 0.055 | -0.025 | 0.05 | -0.044 | 0.026 | 0.038 | 0.064 | 0.121 | -0.055 | -0.031 | 0.003 | 0.019 | 0 | -0.276 |
| SH3GL1 (UniProt Q99961) | -0.157 | -0.163 | -0.118 | 0.092 | -0.035 | -0.116 | 0.022 | 0.054 | 0.062 | -0.043 | 0.046 | -0.047 | 0.062 | 0 | 0.012 | 0 | -0.029 | -0.048 | -0.008 | -0.005 |
| SELENOH (UniProt Q8IZQ5) | 0.124 | -0.171 | 0.066 | 0.032 | -0.063 | -0.026 | -0.011 | 0.022 | 0.011 | -0.038 | 0.204 | -0.077 | 0.035 | 0.02 | -0.27 | -0.114 | -0.028 | -0.038 | 0.08 | -0.074 |
| SHROOM2 (UniProt Q13796) | -0.118 | 0.128 | 0.071 | 0.283 | -0.29 | 0.059 | -0.049 | 0.08 | -0.136 | 0.1 | 0.417 | 0.066 | 0.02 | -0.045 | -0.027 | 0.237 | 0.056 | 0.009 | -0.188 | 0.226 |
| RPTOR (UniProt Q8N122) | -0.005 | -0.01 | 0.123 | 0.027 | -0.044 | -0.074 | -0.068 | 0.033 | 0.047 | -0.039 | 0.042 | -0.077 | -0.194 | -0.066 | -0.054 | -0.056 | 0.007 | -0.072 | 0.028 | -0.022 |
| RAB3IL1 (UniProt Q8TBN0) | 0.007 | -0.02 | 0.06 | -0.02 | 0.023 | -0.042 | -0.005 | 0.001 | -0.03 | -0.022 | -0.006 | -0.003 | -0.023 | 0 | -0.115 | 0.07 | 0.033 | 0.038 | 0.001 | -0.019 |
| RRAGC (UniProt Q9HB90) | 0.023 | 0.006 | -0.013 | -0.025 | -0.014 | -0.005 | -0.058 | -0.063 | 0.036 | -0.005 | -0.028 | -0.095 | -0.009 | -0.065 | -0.003 | 0.011 | -0.01 | 0.057 | -0.01 | 0.066 |
| RHEB (UniProt Q15382) | 0.047 | 0.04 | -0.008 | -0.054 | -0.032 | 0.002 | -0.084 | -0.011 | 0.025 | 0 | -0.007 | -0.08 | 0.016 | -0.049 | -0.03 | 0.032 | 0.015 | 0.057 | 0.005 | 0.029 |
| SIRT2 (UniProt Q8IXJ6) | 0.031 | 0.136 | -0.023 | -0.015 | -0.038 | -0.015 | -0.033 | 0.181 | 0.014 | 0.025 | 0.083 | -0.02 | -0.029 | 0.016 | 0.036 | -0.012 | 0.069 | 0.017 | 0.065 | 0.168 |
| RBM27 (UniProt Q9P2N5) | 0.04 | -0.039 | -0.141 | 0.013 | -0.297 (active) | -0.303 (active) | -0.015 | 0.033 | -0.011 | -0.042 | -0.025 | 0.094 | 0.027 | 0.075 | 0.02 | -0.058 | 0.057 | 0.018 | 0.051 | -0.08 |
| RIOK2 (UniProt Q9BVS4) | -0.073 | 0.033 | 0.169 | 0.067 | 0.195 | 0.138 | 0.014 | 0.069 | 0.05 | -0.009 | -0.039 | 0.064 | -0.017 | 0.01 | -0.025 | 0.074 | -0.101 | -0.057 | 0.08 | 0.049 |
| SDCBP (UniProt O00560) | -0.012 | 0.021 | -0.096 | 0.025 | 0.007 | 0.042 | 0.117 | -0.541 (active) | 0.06 | -0.001 | -0.022 | -0.154 | 0.1 | 0.101 | -0.04 | -0.152 | -0.043 | -0.022 | 0.005 | -0.05 |
| SEPTIN5 (UniProt Q99719) | 0.051 | 0.001 | -0.042 | -0.035 | -0.022 | 0.008 | -0.036 | 0.003 | -0.007 | -0.006 | 0.034 | -0.003 | 0.013 | -0.067 | -0.044 | 0 | 0.006 | 0.02 | -0.035 | 0.08 |
| REEP4 (UniProt Q9H6H4) | 0.047 | -0.068 | 0.034 | 0.018 | -0.122 | 0.008 | 0.086 | -0.014 | -0.013 | -0.01 | -0.039 | -0.072 | -0.034 | 0.033 | -0.07 | -0.32 (active) | -0.032 | -0.031 | 0.121 | -0.175 |
| RPS14 (UniProt P62263) | 0.027 | -0.003 | 0.166 | 0.123 | 0.056 | 0.113 | 0.107 | 0.069 | 0.013 | -0.084 | 0.034 | 0.046 | 0.028 | 0.062 | -0.209 | -0.047 | -0.048 | -0.154 | 0.132 | -0.321 |
